A selection: hits, their analogues and other compounds. The true share with any hit is near 2.5%.
HDAC3 inhib: HDAC3 deacetylase inhibitors, primary screen, biochemical, fluorescence, cell-free homogeneous. Histone deacetylase 3 (Homo sapiens), O15379. recombinant HDAC3, fluorogenic peptide/trypsin coupled. inhibition, % at 8.3 µM. 0.15% of 320,000 active; in the data active = inhibition above about 26%, passing the limit was not always enough
Target sequence (O15379 whole entry, looked up): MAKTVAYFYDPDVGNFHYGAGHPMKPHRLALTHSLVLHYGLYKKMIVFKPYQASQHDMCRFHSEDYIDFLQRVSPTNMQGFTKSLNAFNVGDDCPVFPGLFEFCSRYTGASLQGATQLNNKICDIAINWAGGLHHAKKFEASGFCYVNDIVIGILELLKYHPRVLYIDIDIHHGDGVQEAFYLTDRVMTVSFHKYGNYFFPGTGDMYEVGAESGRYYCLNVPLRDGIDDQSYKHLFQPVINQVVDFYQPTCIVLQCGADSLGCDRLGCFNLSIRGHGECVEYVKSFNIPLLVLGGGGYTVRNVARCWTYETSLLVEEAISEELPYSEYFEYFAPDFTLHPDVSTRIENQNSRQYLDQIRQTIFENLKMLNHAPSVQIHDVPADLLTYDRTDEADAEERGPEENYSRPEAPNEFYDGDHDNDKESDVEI
UBC9 SUMO inh: inhibitors of in vitro SUMOylation cascade, primary screen, biochemical, HTRF, uHTS; HTRF SUMOylation assay, SAE1/SAE2 + UBC9; inhibition, % at 35 µM; AID 2006, 2009; 0.36% of 290,000 active; in the data active = inhibition above about 50%, passing the limit was not always enough
PfM18AAP inh: PfM18AAP inhibitors, malaria aminopeptidase, primary screen, biochemical, QFRET, recombinant enzyme | 1.2% of 290,000 active | H-Glu-NHMec fluorogenic cleavage | AID 1822, 2009 | inhibition, % at 7.35 µM;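 active = inhibition above the campaign mean inhibition over all tested compounds plus 3 SD, cut at about 28% in these data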
PHOSPHO1 block: PubChem AID 1565 | recombinant PHOSPHO1, absorbance phosphatase assay | Phosphoethanolamine/phosphocholine phosphatase (Homo sapiens), Q8TCT1 | 1.1% of 290,000 active | inhibition, % at 13.3 µM; in the data active = inhibition above about 60%
G6PDH counter: L. mesenteroides G6PDH inhibitors, counter-screen for G6PDH-coupled screening assays, biochemical, Leuconostoc mesenteroides enzyme; inhibition, % at 5 µM; 0.12% of 200,000 active; Purified L. mesenteroides G6PDH, diaphorase/resazurin coupled fluorescence, 45 min; AID 1020, 2008; in the data active = inhibition above about 50%
p97 inhibitor: inhibitors of human p97 ATPase, primary screen, biochemical. 0.42% of 220,000 active. inhibition, % at 8 µM. AID 1481, 2009. recombinant p97 ATPase, Kinase-Glo ATP luminescence, 3 h; in the data active = inhibition above about 15%
Each line names hits and unclear results; the compound was inactive in the other large screens.

CNc1ccc([N+](=O)[O-])cc1-c1nc2ccccc2[nH]c1=O	none (no result: G6PDH counter)
COc1ccccc1-n1cnnc1SCC(=O)N1CCN(S(=O)(=O)c2ccccc2)CC1	PHOSPHO1 block 88
Cn1c2c(c(=O)n(C)c1=O)C(C(F)(F)F)(C(F)(F)F)N=C(c1ccccc1Cl)N2	none
CCOC(=O)C1=C(Cc2ccc(F)cc2)C(=O)c2ccccc2C1=O	G6PDH counter 62
CCOC(=O)N1CCN(C(=O)c2cc(COc3cccc(C(F)(F)F)c3)on2)CC1	none (no result: G6PDH counter, p97 inhibitor)
N=C1/C(=C\c2ccc(SCc3ccccc3)o2)C(=O)N=C2SC=NN12	none
CCc1cccc(CC)c1NC(=O)COC(=O)c1ccccc1-c1nc2ccccc2s1	PHOSPHO1 block 178
COc1ccc(OC)c(Nc2nc(NCc3ccco3)nc(N)c2[N+](=O)[O-])c1	none (no result: G6PDH counter)
O=C(O)c1ccc2c(c1)C1C=CCC1C(c1cc3c(cc1Br)OCO3)N2 (centres undefined)	none
O=C(Nc1nc2c(s1)CCCC2)C1CCCN1C(=O)c1cccs1 (centres undefined)	PHOSPHO1 block 94.9
CC1=NN(c2ccc(N)cc2)C(=O)C1	none
O=C(C[n+]1ccccc1)N/N=C/c1ccc(Cl)c(Cl)c1	none (no result: G6PDH counter, p97 inhibitor)
CCOC(=O)c1c(C)oc2c1c(C=NCC1CCCO1)c(O)c1ccccc12 (centres undefined)	G6PDH counter 50.1 (no result: HDAC3 inhib)
S=c1[nH]nc(NCCCN2CCOCC2)s1	PHOSPHO1 block 62 (no result: G6PDH counter)
Cc1nn(CCOc2ccccc2)c(=O)n1-c1ccc(Cl)cc1	none
O=C(Cn1c(=O)c2cccn2c2cccnc21)N1CCN(c2ccc(Cl)cc2)CC1	none (no result: G6PDH counter, p97 inhibitor)
O=C(NNC(=S)NC(=O)C12CC3CC(CC(C3)C1)C2)c1ccncc1	PHOSPHO1 block 66
O=C(N/N=C/c1ccc(O)cc1)c1cccc(N/N=C/c2ccc(O)cc2)c1	p97 inhibitor 17 (no result: G6PDH counter)
COc1ccc(CN(C)C(=O)c2ccc(NS(=O)(=O)c3ccc(F)cc3)cc2)c(OC)c1OC	none (no result: G6PDH counter, p97 inhibitor)
COc1ccc(C2C(C(C)=O)=C(C)N=c3s/c(=C\c4cc(C)n(C)c4C)c(=O)n32)c(OC)c1 (centres undefined)	PHOSPHO1 block 71.1
S=c1[nH]nc(-c2ccncc2)n1Cc1ccccc1	PHOSPHO1 block 88
CC1(C)Cc2c(C#N)c(N)n(-c3ccccc3)c(=S)c2CO1	none (no result: G6PDH counter)
COc1ccc(Cc2nnc(NC(=O)c3ccccc3Cl)s2)cc1OC	none (no result: PHOSPHO1 block, G6PDH counter, p97 inhibitor)
Cc1nn(CCc2n[nH]c(=S)n2-c2ccc(F)cc2)c(C)c1[N+](=O)[O-]	PHOSPHO1 block 94
Cc1ccc(S(=O)(=O)N/N=C\c2ccc3c(c2)OCO3)cc1	p97 inhibitor 16
OCCC1CN(Cc2nc(-c3ccccc3)cs2)CCN1C1CCCC1 (centres undefined)	PHOSPHO1 block 64.2
Cc1ccc(C)c(OCCC(=O)OCC(=O)Nc2cc(S(=O)(=O)N3CCCCC3)ccc2C)c1	none (no result: UBC9 SUMO inh, PfM18AAP inh, PHOSPHO1 block, G6PDH counter, p97 inhibitor)
Cc1nn(CCOc2ccccc2)c(=O)n1-c1ccccc1	PHOSPHO1 block 62
CCC(=O)N1CCc2cc(S(=O)(=O)NCCC(=O)N3CCN(c4cccc(C)c4)C(C)C3)ccc21 (centres undefined)	none (no result: G6PDH counter, p97 inhibitor)
COc1ccc(-c2n[nH]c(=S)n2-c2cc(OC)ccc2OC)cc1	none (no result: G6PDH counter)
Oc1ccc(/C=N/NC(=S)N2CCOCC2)cc1	PfM18AAP inh 33
Cc1ccc(Cl)c(NC(=O)CN2CCNC(=O)C2)c1Cl	none
COc1ccccc1-c1nc(S(=O)(=O)c2ccccc2)c(N2CCOCC2)o1	none (no result: G6PDH counter, p97 inhibitor)
Cc1cc(-c2nnc(SCC(=O)Nc3nc(-c4ccccc4)cs3)o2)no1	PfM18AAP inh 30.2 (no result: G6PDH counter)
CCOC(=O)c1sc2nc3c(SCCC(=O)O)cc(C(=O)c4cc(OC)ccc4O)cn3c(=O)c2c1C	UBC9 SUMO inh 74 (no result: HDAC3 inhib)
Cc1nc2ccc(-c3ccccc3)cc2o1	PHOSPHO1 block 79
Cc1ccc2c(c1)C1C=CCC1C(C(=O)O)N2 (centres undefined)	UBC9 SUMO inh 60
CC(C)(CNC(=O)c1ccccc1F)CNC(=O)c1ccccc1F	none (no result: UBC9 SUMO inh, PfM18AAP inh, PHOSPHO1 block, G6PDH counter, p97 inhibitor)
c1ccc2[nH]c(SN3CCOCC3)nc2c1	PHOSPHO1 block 102 (no result: HDAC3 inhib)
O=C(CSCc1ccco1)c1cccs1	HDAC3 inhib 92
O=C(Nc1ccnn1C1CCN(CCCC2CCCC2)CC1)c1ccccc1Cl	none (no result: G6PDH counter, p97 inhibitor)
Cc1ccc(C(=O)OCC(=O)Nc2sc3c(c2C#N)CCCCC3)cc1NC(=O)c1ccco1	none
